According to PubChem BioAssay (NCATS):
Inconclusive results are not listed. Entries that show only a call come without a potency. Calls of active or inactive are those of the source. Unless noted, the call rests on the fitted dose curve.

Key:
[1] = Primary qHTS for inhibitors of SARS-S pseudo-typed particle cell entry (AID 1479145); details: outcome: dose series up to 57.1 µM unless noted; further: nearly all actives have a fitted effect of over 45% in size; further: potency means the concentration at half of the fitted maximal effect
[2] = Primary qHTS for Huh7 cytotoxicity: counterscreen for inhibitors of MERS-S pseudotyped particle cell entry (AID 1479147); details: outcome: dose series up to 57.1 µM unless noted; further: potency means the concentration at half of the fitted maximal effect
[3] = Primary qHTS for Vero E6 cytotoxicity: counterscreen for inhibitors of SARS-S pseudo-typed particle cell entry (AID 1479150); details: outcome: dose series up to 57.1 µM unless noted
[4] = Cytotoxicity counterscreen for inhibitors of SARS-CoV-2 cell entry (AID 1645845); details: outcome: dose series up to 57.1 µM unless noted; further: nearly all actives have a fitted effect of over 50% in size
Method in brief: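 ATP-content luminescence (ATPLite 1step, 15 min RT) read after 48 h compound exposure of Expi293F cells stably expressing human ACE2; normalized to cells-only wells and media-only wells.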

[5] = Confirmatory qHTS to identify inhibitors of SARS-CoV-2 cell entry (AID 1645844); further: potency means the concentration at half of the fitted maximal effect; nearly all actives have a fitted effect of over 45% in size
Method in brief: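 Luminescence entry read-out after 48 h: spike-pseudotyped MLV particles (Wuhan-Hu-1, 19-aa C-terminal truncation) added to compound-pretreated (1 h) HEK293-ACE2 cells; Data were normalised to bald PP and spike PP wells.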

[6] = VSVG counterscreen qHTS to identify inhibitors of SARS-CoV-2 cell entry (AID 1645847); further: nearly all actives have a fitted effect of over 65% in size; further: potency means the concentration at half of the fitted maximal effect
Method in brief: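 Luminescence from a luciferase reporter, normalised to bald particle and VSV-G pseudotyped particle wells, is the read-out. Cells are HEK293 expressing human ACE2, exposed to compound 1 h before a 48 h particle infection at 37 °C.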

[7] = Primary qHTS for inhibitors of MERS-S pseudo-typed particle cell entry (AID 1479149); details: outcome: dose series up to 57.1 µM unless noted; further: nearly all actives have a fitted effect of over 60% in size; further: potency means the concentration at half of the fitted maximal effect
[8] = Primary qHTS to identify inhibitors of SARS-CoV-2 cell entry (AID 1645846); details: SARS-CoV-2 pseudovirus cell entry assay, luminescence; activity change, negative = inhibition: at 57.1 µM (top of the series) unless noted; further: nearly all actives have a fitted effect of over 45% in size; further: potency means the concentration at half of the fitted maximal effect
Method in brief: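 Inhibition of spike-mediated entry was scored in human ACE2-transfected Expi293F cells. Particles were MLV-pseudotyped with Wuhan-Hu-1 S carrying a 19-aa C-terminal deletion; signal was luciferase after two days, scaled between spike PP and fusion-protein-free PP.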

[9] = NCATS anti-infectives library activity on the primary C. elegans qHTS viability assay (AID 1745855)
Method in brief: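 GFP read-out by 488 nm laser cytometry at day 0, 3 and 7, gated on object perimeter, area and peak intensity, scored viability of PE254-GFP-FLuc worms exposed to compound in S medium with bacterial capsules at 21 °C.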

[10] = molecular target: Glutathione peroxidase 1 (Homo sapiens) (UniProt P07203); experiment: Primary qHTS Assay for Inhibitors of Recombinant Selenoprotein Glutathione Peroxidase 1 (GPX1) (AID 1845191; active means well fitted inhibition curve with a large enough effect; further: nearly all actives have a fitted effect of over 65% in size)
Method in brief: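 NADPH consumption tracked by fluorescence at 340/450 nm between t=0 and t=15 min, room temperature. Final mix: 10 nM GPX1, 100 nM glutathione reductase, 1 mM GSH, 0.5 mM NADPH, 0.5 mM cumene hydroperoxide, 0.01% BSA; 30 min compound–enzyme preincubation.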

[11] = molecular target: Phospholipid hydroperoxide glutathione peroxidase GPX4 (Homo sapiens) (UniProt P36969); experiment: Primary qHTS Assay for Inhibitors of Recombinant Selenoprotein Glutathione Peroxidase 4 (GPX4) (AID 1845192; active means well fitted inhibition curve with a large enough effect; further: nearly all actives have a fitted effect of over 65% in size)
Method in brief: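 NADPH consumption followed by fluorescence at 340/450 nm, t=0 and after 15 min at room temperature. Reaction started with cumene hydroperoxide (0.5 mM final) after 30 min compound–GPX4 preincubation; final 200 nM GPX4, 100 nM GR, 1 mM GSH, 0.5 mM NADPH.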

[12] = molecular target: Peroxisome proliferator-activated receptor delta (Homo sapiens) (UniProt Q03181); experiment: qHTS assay for small molecule agonists of peroxisome proliferator-activated receptor delta signaling (AID 588534)
Method in brief: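 Agonist-mode qHTS; reporter cells, 5 hrs 37 C pre-incubation; compound titration, 18 hrs 37 C; CCF4 dye, 2 hrs RT; fluorescence read. EC50/efficacy via Hill fit.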

Chain of Glutathione peroxidase 1 (Homo sapiens) (P07203 whole entry, looked up): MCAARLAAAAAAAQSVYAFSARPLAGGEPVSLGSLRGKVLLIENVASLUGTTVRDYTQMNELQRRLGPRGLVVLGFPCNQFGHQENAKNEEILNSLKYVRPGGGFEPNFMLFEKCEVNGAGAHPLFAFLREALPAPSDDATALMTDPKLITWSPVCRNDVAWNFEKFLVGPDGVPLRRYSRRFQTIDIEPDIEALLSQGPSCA
Chain of Phospholipid hydroperoxide glutathione peroxidase GPX4 (Homo sapiens) (P36969 whole entry, looked up): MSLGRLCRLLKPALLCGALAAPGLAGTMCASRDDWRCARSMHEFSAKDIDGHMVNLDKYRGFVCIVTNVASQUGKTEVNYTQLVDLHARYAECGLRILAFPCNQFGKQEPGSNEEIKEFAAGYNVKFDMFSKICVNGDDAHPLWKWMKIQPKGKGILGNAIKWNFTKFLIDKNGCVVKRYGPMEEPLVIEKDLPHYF
Chain of Peroxisome proliferator-activated receptor delta (Homo sapiens) (Q03181 whole entry, looked up): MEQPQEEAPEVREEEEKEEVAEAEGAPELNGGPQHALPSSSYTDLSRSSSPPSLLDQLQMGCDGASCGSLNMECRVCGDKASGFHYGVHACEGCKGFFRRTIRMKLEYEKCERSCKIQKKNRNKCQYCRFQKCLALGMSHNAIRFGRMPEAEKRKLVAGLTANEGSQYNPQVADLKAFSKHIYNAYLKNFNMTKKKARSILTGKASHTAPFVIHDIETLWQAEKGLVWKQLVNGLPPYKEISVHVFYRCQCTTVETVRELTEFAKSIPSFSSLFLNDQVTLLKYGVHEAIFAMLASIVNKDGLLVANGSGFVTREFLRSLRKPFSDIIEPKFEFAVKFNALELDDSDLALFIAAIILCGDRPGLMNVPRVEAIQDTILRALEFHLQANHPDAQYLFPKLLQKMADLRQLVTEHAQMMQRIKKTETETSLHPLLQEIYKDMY

With `CCOC(=O)Cc1ccc(-c2ccccc2)cc1` the Potency [1] was “inactive”, the Potency [2] was “inactive” and the Potency [3] was “inactive”. The Potency [4] was “inactive”.

In the case of `C=C(NC(=O)C(=C)NC(=O)c1csc(C2=N[C@H]3c4csc(n4)[C@H]4NC(=O)c5csc(n5)[C@H]([C@@](C)(O)[C@@H](C)O)NC(=O)[C@H]5CSC(=N5)C(=CC)NC(=O)[C@H]([C@@H](C)O)NC(=O)c5csc(n5)[C@]3(CC2)NC(=O)[C@H](C)NC(=O)C(=C)NC(=O)[C@H](C)NC(=O)[C@H](C(C)CC)N[C@@H]2C=Cc3c([C@H](C)O)cc(nc3[C@H]2O)C(=O)O[C@@H]4C)n1)C(N)=O` (stereo partly specified), the Potency [1] is reported as “inactive”, the Potency [2] is reported as 20 µM (active) and the Potency [3] is reported as “inactive”. The Potency [5] was 3.41 µM (active) and the Potency [6] was 1.71 µM (active).

In the case of `CCCCCCCCCCCC[n+]1ccc2ccccc2c1`, the Potency [1] is reported as 2.82 µM (active), the Potency [2] is reported as “inactive” and the Potency [7] is reported as 5.62 µM (active). The Potency [8] was 3.16 µM (active).

With `C=C1CC[C@H](O)CC1=C/C=C1\CCC[C@]2(C)[C@@H]([C@H](C)CCCC(C)(C)O)CC[C@@H]12` the Potency [1] was “inactive”, the Potency [2] was “inactive” and the Potency [3] was “inactive”. For the same compound, the Potency [4] was “inactive”.

For `COC[C@H]1C[C@@H](c2ncc(-c3ccc4c(c3)COc3cc5c(ccc6[nH]c([C@@H]7CC[C@H](C)N7C(=O)[C@@H](NC(=O)OC)C(C)C)nc65)cc3-4)[nH]2)N(C(=O)[C@H](NC(=O)OC)c2ccccc2)C1`, the Potency [1] was “inactive”, the Potency [2] was “inactive” and the Potency [3] was “inactive”. For the same compound, the Potency [4] was “inactive” and the Potency [6] was 1.52 µM (active).

In the case of `CC(C)OC(=O)[C@H](C)N[P@](=O)(CO[C@H](C)Cn1cnc2c(N)ncnc21)Oc1ccccc1`, the Potency [1] is reported as 0.891 µM (active), the Potency [7] is reported as “inactive” and the Potency [3] is reported as “inactive”. For the same compound, the Potency [4] was “inactive”, the activity change, negative = inhibition [8] was -96.1% and the Potency [6] was 0.0096 µM (active). For the same compound, the Potency [9] was “inactive”, the Potency [10] was “inactive” and the Potency [11] was “inactive”.

With `COc1ccc(C=CC(=O)O)cc1` the Potency [1] was “inactive”, the Potency [2] was “inactive” and the Potency [3] was “inactive”. The Potency [4] was “inactive” and the activity change, negative = inhibition [8] was -10.2%.

With `CC[C@@]1([C@@H]2O[C@@H]([C@H]3O[C@@](O)(CO)[C@H](C)C[C@@H]3C)C[C@@H]2C)CC[C@H]([C@]2(C)CCC3(C[C@H](O)[C@@H](C)[C@@H]([C@@H](C)[C@@H](OC)[C@H](C)C(=O)O)O3)O2)O1` (stereo partly specified) the Potency [1] was “inactive”, the Potency [7] was 1.12 µM (active) and the Potency [3] was “inactive”.

With `CC[C@H]1OC(=O)[C@H](C)[C@@H](O[C@H]2C[C@@](C)(OC)[C@@H](O)[C@H](C)O2)[C@H](C)[C@@H](O[C@@H]2O[C@H](C)C[C@H](N(C)C)[C@H]2O)[C@](C)(O)C[C@@H](C)CN(C)[C@H](C)[C@@H](O)[C@]1(C)O` the outcome [12] was “inactive”, the Potency [1] was “inactive” and the Potency [2] was “inactive”. For the same compound, the Potency [3] was “inactive”, the Potency [8] was 12.6 µM (active) and the Potency [6] was “inactive”.

In the case of `CN1CCN(CCCN2c3ccccc3Sc3ccccc32)CC1`, the Potency [1] is reported as 28.2 µM (active), the Potency [2] is reported as 31.6 µM (active) and the Potency [7] is reported as 31.6 µM (active). The Potency [8] was 31.6 µM (active).

For `C=C1C/C(=C\C=C2/CCC[C@]3(C)[C@@H]([C@H](C)/C=C/C(C)C(C)C)CC[C@@H]23)[C@@H](O)C[C@@H]1O` (stereo partly specified), the Potency [1] was “inactive”, the Potency [2] was “inactive” and the Potency [3] was “inactive”. For the same compound, the Potency [6] was 0.429 µM (active).

For `CC(C)(O)CNc1nc(Nc2ccnc(C(F)(F)F)c2)nc(-c2cccc(C(F)(F)F)n2)n1`, the Potency [1] was “inactive”, the Potency [2] was “inactive” and the Potency [3] was “inactive”. The Potency [4] was “inactive”.

In the case of `Nc1nc(-n2cc(C(=O)O)c(=O)c3cc(F)c(N4CC(O)C4)c(Cl)c32)c(F)cc1F`, the Potency [1] is reported as “inactive”, the Potency [2] is reported as “inactive” and the Potency [3] is reported as “inactive”. The Potency [4] was “inactive”.
